Experimental findings from PubChem BioAssay AID1508600 (Functional Genomics Laboratory (NCATS/FGL), 2020) are described below.

In all, about 53,000 sequences went through this assay and about 3,700 (7%) were called active. Many of the other results were omitted from the sample, so actives are more common in it than they were. Unmarked numbers belong to inactive results.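 The calls were made as follows: active = gene knockdowns whose robust z-score for IL-1 alpha signal is at least 2 or at most -2, so actives lie on both sides; inactive = the rest.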

A short description of this experiment: Components of the Cytosolic LPS Sensing Pathway: Gene Identification via Genome-wide siRNA Screen.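 Also: robust z of the log signal after scaling to non-targeting control siRNA wells of the plate.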 The conditions noted are these: RAW264.7 macrophages, IL-1a HTRF, actives lie on both sides, screened at 100 nM (by protocol), cells primed 5 h with Pam3CSK4 first. The essentials:
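Supernatant IL-1a by HTRF from RAW264.7 cells primed with Pam3CSK4 (5 hours) and transfected with LipidA (24 hour) after 48h siRNA knockdown at 100 nM; cell viability checked with CellTiter-Glo.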
Background: TR-FRET usually uses a lanthanide donor and a delayed reading to cut background.
Consider GGAAACCUUUUCAUUAACATT against Il23r, for which the z-score is 0.138.
Regarding CCGAAAGGCUGGUACAUUCTT against Kin, the z-score was -0.494.
The value for GGUGUUCCUAUAAAAGUAUTT against Tfb2m was 0.597.
For the sequence GGAAAAAGAUGUCCUAUCUTT against Rufy2, the z-score is -1.08.
With GGAGACAGAAAGAGAAAAGTT against Pou3f2, the z-score was -0.578.
For GAAGAUGCCACGCUAAAAATT against Adam34, the z-score is 2.73 (active).
The value for GGAGGAUUAUUACAGAAGGTT against Lhx9 was 1.57; that for GGGAGUCUGGUGGAUUGAUTT against Rln1 was 0.0253; that for GGUUCCAUCUUCUCAGGACTT against Olfr395 was 1.01.
The value for GGAAAUUGGCACCAUUACUTT against St3gal1 was 2.14 (active); that for CGAAACACUCAAGGUUGUATT against Creb3l2 was -0.314; that for GCAUCAAAAUCGGUUUCUGTT against Lkaaear1 was 0.759.
Under GGUGGAAAAGUGAAAAAGGTT against Ddx18 stands 0.158; under GCUUUUCGGAGCUCUAUAUTT against Sipa1, -2.23 (active).
Turning to CGAUACAGGACCGAAGGAGTT against Fhad1, the z-score was -0.196.
Under GGGAUAUUCAUUGACUUUGTT against Prr5 stands -1.88.
GUUCCACUACUUCUGCUCCTT against Olfr583: the z-score was 0.41.
For CCACUUCCGAUGAGCCAGATT against Mrps10, the z-score was -3.31 (active).
Under GGCUGUCGUCAUUGAAGGATT against Ankrd27 stands -0.771; under GCAUAAGGACCCUUUGUCATT against Rasl10b, -1.27.
The value for GCAUAGCCACAAGGUUAAUTT against Nat8f4 was 0.35.
GGACCCAUUGGUCAUCAUATT against Tent5b: the z-score was 0.18.
The value for AGAGAGAUAUUGUUCAUCATT against Psg22 was 0.11.
The value for GGUCAACUCUAAGAUGCUGTT against 9930012K11Rik was 1.35; that for GGCUUUCAUUCUGCAGCUATT against Olfr1089 was -2.13 (active).
For the sequence GGCUCACUCAUUUGUCAGATT against Soat1, the z-score was 0.0924.
In the case of GGAUGCAUUUUUUCUGGAATT against Nop53, the z-score is 0.85.
Under GGAAUACUGAAUUUAAGGATT against Olfr1416 stands 1.25; under GGUAUUGGAUCAUUUACAATT against Nae1, -0.0968; under GGGUUAAGCGCAAGUGUAATT against Degs2, 0.331.
Under CCUUUCAAGGAGAUAUAAUTT against Gcm2 stands 0.65; under CCCAGAACGGGAUGAUUCUTT against Trex2, 2.77 (active).
Under GGCGGUCUUUAAGAUGCUCTT against Ubl7 stands 2.12 (active).
Take CCCAGGUCCUACCUUCUUUTT against Ppcdc: the z-score is -2.1 (active).
The value for CCCAGGGAGAAUUGACUUGTT against Sertad1 was 0.0114; that for CCUGCUCUUCGUUAUCUUGTT against Olfr552 was 1.59.
As for CCUUAUCUAUAACUCUGCUTT against Tirap, the z-score was -0.772.
As for GGCAGACAGAGGGUAAAAATT against Slc24a1, the z-score is -0.956.
The value for “GGGUUUUUUUUUUCCUUCCTT against Hsd17b1” was -0.0306.
Consider GGACAGAUACGUUAUCAAGTT against Il3, for which the z-score is 1.31.
GGAAGAAAACACCAUUUUUTT against Irf6: the z-score is 3.12 (active).
With “GCUGCUCCCUCUAAUAAAATT against Cbr1”, the z-score is -0.913.
The value for GGUGGUAAUAGACAAACACTT against Ctdnep1 was -0.749.
Under GGCUAAAGAAUAAAGAUCCTT against Cadm2 stands 1.66; under GCGAUGACCAAAAAUAUUGTT against Tmc1, -0.0131; under CGCGGAAACUCUCCACUUATT against Psme4, -1.18.
As to GGAAGACCAAUAGUACUGCTT against Il1rn, the z-score is -0.0282.
Take GCUUUAUGAGUUCACGGAGTT against Prkab2: the z-score was 1.02.
For GGCAAGUUUGCUAUAACCUTT against Jmy, the z-score was -2.57 (active).
The value for GGAUACAUUAAGGUGCAAGTT against Aldh1a7 was 0.819.
GGCUAUUAACAUCUCAGUUTT against Rhbdd1: the z-score is 0.0309.
As for GGGCAUUGGGAUCCUCAAUTT against Olfr139, the z-score was -0.734.
The value for CCGUCAUCUACACCUAUUUTT against Olfr525 was 0.102; that for GGUGUACCUCUGAAAAAAATT against Zbp1 was -1.5.
With GCAGGACAACCAGCUGGUATT against Tmem107, the z-score was 3.43 (active).
Under AACAUGUCCAACCUAGGCATT against Lefty1 stands -1.44; under GGACAUUUUUCAUUUGUGATT against Zfhx4, 1.28; under GGUUCACAGAUGAUACCUUTT against Rab18, 4.59 (active).
Under GCAAGUAGCAUCUCUGAUUTT against Nfs1 stands 1.03; under GCUGCUUUGGGCACAAGAUTT against Nppb, 0.428; under GGCGAAAAAGAACUUCUCCTT against Prrx1, -2.17 (active).
As for GUGGUAAACAGAAUGGUGATT against Ccdc92b, the z-score is -1.
Regarding CCCAAAUAACAGAGAAAUGTT against St8sia6, the z-score is 0.818.
Under GGAGAAUUACGGUGCCAACTT against Ncoa3 stands -0.354; under GGACAGAUUUUCACCAUUCTT against Slc1a4, -0.593; under GGACAAUUCCAUGCUUCCCTT against Il24, -0.00641.
As for GCUCCUAUUACUGAAUUUATT against Olfr749, the z-score was -0.445.
Under GGUUGGUAGGCUUUGGUGUTT against Notum stands 0.657; under GGACUGUCAUCUUCCUCAGTT against Ston2, -2.97 (active).
Under GGAAGGUGGCUAUUUUAAUTT against Acsl3 stands -0.207; under CCAAUCUUCUCCUCAAGACTT against Olfr101, -0.0712; under CGGGAAGCUAUCAUCAAAATT against Rgs13, 0.12.
Regarding GCCAUGUUUAAGCAAUUGUTT against Vsx1, the z-score was -0.575.
Under GGAUGAAGGAAUCCAUGCATT against Pcdhga6 stands -0.133.
As for GCUGCUGGAGUGCAACUAATT against Tradd, the z-score was 0.391.
Take CGUGGUACACUGAAGACUUTT against Mmp1a: the z-score is 2.3 (active).
GGAAGACAAUGAUGAUGUUTT against Clns1a: the z-score is -1.82.
Under GCCGGAUCUAUUAAAGAAATT against Hdac2 stands 0.134.
Under CGGAUCUGAGAUAAAGACGTT against Arsj stands 1; under GGCUCAUCAGAUGUAAACATT against Efcab6, -2.13 (active); under CGCAGCAGUUGUGGUCAAUTT against Nnat, -1.23.
The value for GCUUCGCUCGCAUUCUUAUTT against Rsrc1 was -0.299.
In the case of GGCCAAGUUCAACAUUCCATT against Lilrb4a, the z-score was 0.539.
Under GGAUCUGAAGCUGAUUACATT against Clca2 stands 2.47 (active); under GGUAAAAACCCAGAGAUGATT against Rem2, 0.616; under CCAUCAUGAACACUCAACATT against Olfr462, -2.59 (active).
Under CCUCAACUGGUUCCCUAACTT against Spatc1 stands -1.73.
Under GGACUUGAAGAACUGUUAUTT against Hspa13 stands -0.0642.
In the case of GCAAGACCCUUCGAGUGAATT against Nkd2, the z-score was -1.2.
Consider GGUCUGAUUGUCCUCUCUUTT against Slc35b4, for which the z-score is 3.25 (active).
Regarding GGUAGCUGAAGAAGACUUCTT against Reg2, the z-score was -0.591.
On to GGCUUUGAUUAUGUUCCCATT against Fcer2a, for which the z-score is -0.188.
The value for CCUAAGGAGACACGAAGCCTT against Cfp was -0.119.
Under GGUAGAAGCAGAGUUACCATT against Spata32 stands -1.64; under CGAGGAGUUGGAUUUCAGGTT against Dnmbp, -0.713.
Take GCGAAUUCGAAAGCUAUGATT against Arhgef10: the z-score was -2.19 (active).
GGAAAUGCCACCAAAGAACTT against Slc38a11: the z-score is -0.168.
On to GGUAGUAGUAAGCCAUAAATT against Exoc8, for which the z-score was 0.736.
Under GGAAUUGAAACCUGAUGUUTT against Srfbp1 stands 0.239; under GUCACUGAUACUCAAUAAATT against Vmn1r172, -1.45.
The value for GGUUACUAUGGAGACCUGGTT against Mia was 0.429; that for GGGCAAUCGACUGAGAAUUTT against Lingo4 was -0.0246; that for GCGGUCAACUGGAAACUAATT against Dnaja3 was 0.735.
Under GGGCGACUUUAGCUUUUAUTT against Pced1b stands 2.51 (active); under GGCUCACACUCCUGUUAAUTT against Fam20c, -1.02; under GGACAACUUUGAGGAGAUGTT against Tubg2, 3.23 (active).
On to GGUGGAGAACCAUAUCACATT against Abcg4, for which the z-score is 0.105.
Under GGCUCAAAAGUCUUGGGACTT against Hells stands 0.31.
